The compounds below were run on Scedosporium aurantiacum CBS 136046 (assay: growth inhibition relative to DMSO control (OD600); higher = more antifungal activity, active = 80 or more; extreme values may be limits of the assay). Conditions: 5 µM; 72 h; 37 °C.
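Also: conidia screened in RPMI 1640 medium under 5% CO2, growth read by spectrophotometer, medium with 0.5% DMSO serving as the untreated reference.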

Growth inhibition, inactive:
O=C(Nc1ccc(F)cc1)c1nn(-c2ccccc2)c(=O)cc1Cl 32.8%
CN(O)C(=O)c1cc2c(CN3CCC[C@H]3C(N)=O)cn(Cc3ccc(F)cc3)c2cn1 1.58%
C[C@H](NC(CC(=O)c1ccccc1C(F)(F)F)C(=O)O)c1ccccc1 (some centres undefined) 2.25%
CCC[C@@H]1C[C@@H](C(=O)N[C@@H]([C@H]2O[C@H](SC)[C@H](O)[C@@H](O)[C@H]2O)[C@H](C)Cl)N(C)C1 16.8%
CCOC(=O)N1CCN(c2ccc(Cl)cc2)CC1 10.6%
CC(C)(C)OC(=O)NCc1ccc(C(=O)N[C@H]2CCOC2=O)cc1 15.3%
CC(C)(C)c1ccc(Oc2ccc(N)cc2)cc1 15.8%
CCc1cc(CCC(=O)Nc2ccccc2O)c(O)nc1C 5.23%
N#CCN1C(=O)COc2cc(F)c(N3C(=O)c4ccccc4C3=O)cc21 0%
COc1ccc(C(C)(C)C)cc1NC(=O)C(=O)c1ccc(OCCN2CCOCC2)c2ccccc12 9.3%
CCOCc1nc2c(N)nc3ccccc3c2n1CC(C)(C)O 14.6%
NC(=O)c1cnccn1 1.73%
Cc1cc(C)n2nc(C(=O)NS(=O)(=O)c3c(C)cccc3OC(F)(F)F)nc2n1 0%
O=S(=O)(NCB(O)O)c1ccc(-c2nnn[nH]2)cc1C(F)(F)F 13.6%
CCC[C@H](NC(=O)[C@@H]1[C@H]2CCC[C@H]2CN1C(=O)[C@@H](NC(=O)[C@@H](NC(=O)c1cnccn1)C1CCCCC1)C(C)(C)C)C(=O)C(=O)NC1CC1 4.34%
CCCCCCCc1[nH]c2ccccc2c(=O)c1O 8.25%
CO[C@@]1(NC(=O)Cc2cccs2)C(=O)N2C(C(=O)O)=C(COC(N)=O)CS[C@@H]21 20.8%
Oc1c(C(Nc2nc3ccccc3s2)c2ccc(OC(F)F)cc2)ccc2cccnc12 (centres undefined) 12%
CCc1cc(O)c(Oc2cccnc2N)cc1F 12.4%
COc1c(F)c(F)cc2c(=O)c(C(=O)O)cn(C3CC3)c12 43.8%
COc1ccc(C)cc1NC(=O)c1ccc(S(=O)(=O)N2CCCCC2)cc1 32.4%
CC(C)=CCC/C(C)=C/CNCCNC1C2CC3CC(C2)CC1C3 (centres undefined) 61.4%
CC(C)N(c1cc(-c2ccccc2)sc1C(=O)O)C(=O)[C@H]1CC[C@H](C)CC1 16.1%
O=C1NC(=O)C(Br)=C1Br 24.4%

Source: the supplement of paper PMC9897528
